In PMC7862700, “An all-to-all approach to the identification of sequence-specific readers for epigenetic DNA modifications on cytosine”:

How the values were obtained:
Experiment in all cases: DAPPL (digital affinity profiling via proximity ligation, sequencing); 10 mM Tris-HCl pH 7.5, 50 mM NaCl, 1 mM DTT, 4% glycerol, room temperature, 30 min; GST-TFs on glutathione beads, 16-mer random dsDNA library, 0.1% formaldehyde crosslink after washing; high values mean tight binding
Conditions in all cases: protein: recombinant; tags: N-terminal GST; dsDNA, one strand shown
ERF = molecular target: T1, ERF (Homo sapiens, UniProt P50548 1-548)
T1 sequence: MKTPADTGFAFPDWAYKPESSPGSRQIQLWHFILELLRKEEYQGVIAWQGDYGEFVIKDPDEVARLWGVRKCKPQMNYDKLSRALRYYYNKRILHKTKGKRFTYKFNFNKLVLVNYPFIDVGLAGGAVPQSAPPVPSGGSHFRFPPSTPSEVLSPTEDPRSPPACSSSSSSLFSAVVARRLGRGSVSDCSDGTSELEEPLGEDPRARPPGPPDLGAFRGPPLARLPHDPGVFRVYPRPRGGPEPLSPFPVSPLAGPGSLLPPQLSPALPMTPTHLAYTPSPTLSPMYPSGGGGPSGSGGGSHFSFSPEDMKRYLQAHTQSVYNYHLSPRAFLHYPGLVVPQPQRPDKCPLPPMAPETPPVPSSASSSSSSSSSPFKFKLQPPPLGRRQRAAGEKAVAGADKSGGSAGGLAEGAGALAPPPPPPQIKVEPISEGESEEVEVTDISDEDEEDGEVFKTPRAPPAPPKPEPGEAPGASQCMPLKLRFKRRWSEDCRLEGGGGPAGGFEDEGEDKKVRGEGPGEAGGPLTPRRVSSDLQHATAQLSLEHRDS
Procedure, shortened: (§1)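 Beads coated with glutathione captured GST-fused human transcription factors that had been expressed in yeast, and the factors were then given DNA barcodes and pooled with a tag-only sample. The pools were incubated with 200 nmole of a random double-stranded 16-mer DNA library in Tris/NaCl/DTT/glycerol buffer for 30 min at room temperature, washed, crosslinked with 0.1% formaldehyde and proximity-ligated with BsaI/T4 ligase at 37 °C for 1 h. PCR amplification and Illumina NextSeq500 sequencing came last. Binding signal is each hexamer's read frequency for a factor divided by its frequency for the tag-only sample.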

ETV3L = molecular target: T2, ETV3L (Homo sapiens, UniProt Q6ZN32 1-361)
T2 sequence: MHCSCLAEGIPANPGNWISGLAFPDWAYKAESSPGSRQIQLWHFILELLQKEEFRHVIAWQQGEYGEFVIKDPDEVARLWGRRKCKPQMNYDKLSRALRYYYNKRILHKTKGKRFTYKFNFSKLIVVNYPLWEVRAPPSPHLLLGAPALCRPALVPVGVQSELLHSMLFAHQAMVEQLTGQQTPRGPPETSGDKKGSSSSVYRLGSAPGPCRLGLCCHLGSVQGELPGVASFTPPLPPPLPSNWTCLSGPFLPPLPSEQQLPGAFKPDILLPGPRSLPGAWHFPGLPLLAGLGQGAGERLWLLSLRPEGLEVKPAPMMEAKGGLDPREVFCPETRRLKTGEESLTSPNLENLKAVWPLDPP
Procedure, shortened: as §1

ETS2 = molecular target: T3, ETS2 (Homo sapiens, UniProt P15036 1-469)
T3 sequence: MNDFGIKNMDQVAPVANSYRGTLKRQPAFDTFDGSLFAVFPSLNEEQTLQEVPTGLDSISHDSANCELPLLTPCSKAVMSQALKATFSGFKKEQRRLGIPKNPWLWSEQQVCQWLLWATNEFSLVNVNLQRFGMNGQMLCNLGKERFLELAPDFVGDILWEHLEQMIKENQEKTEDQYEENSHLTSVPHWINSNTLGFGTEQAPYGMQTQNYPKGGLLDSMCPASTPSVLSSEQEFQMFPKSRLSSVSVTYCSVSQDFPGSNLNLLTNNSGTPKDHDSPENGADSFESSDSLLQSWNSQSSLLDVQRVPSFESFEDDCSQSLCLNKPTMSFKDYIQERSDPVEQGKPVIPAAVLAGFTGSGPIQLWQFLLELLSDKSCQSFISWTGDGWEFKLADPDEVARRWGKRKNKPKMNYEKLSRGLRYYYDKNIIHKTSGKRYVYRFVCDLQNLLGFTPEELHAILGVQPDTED
Procedure, shortened: as §1

SPDEF = molecular target: T4, SPDEF (Homo sapiens, UniProt O95238 1-335)
T4 sequence: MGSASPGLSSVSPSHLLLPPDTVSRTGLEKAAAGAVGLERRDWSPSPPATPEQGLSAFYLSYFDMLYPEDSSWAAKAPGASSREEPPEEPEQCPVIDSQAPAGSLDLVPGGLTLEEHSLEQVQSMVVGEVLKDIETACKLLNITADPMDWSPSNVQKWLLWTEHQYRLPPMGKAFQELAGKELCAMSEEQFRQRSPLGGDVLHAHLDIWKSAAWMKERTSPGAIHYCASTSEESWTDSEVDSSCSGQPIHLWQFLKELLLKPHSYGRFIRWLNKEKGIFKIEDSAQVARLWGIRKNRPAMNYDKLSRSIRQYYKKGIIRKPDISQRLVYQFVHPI
Procedure, shortened: as §1

ETV7 = molecular target: T5, ETV7 (Homo sapiens, UniProt Q9Y603 1-341)
T5 sequence: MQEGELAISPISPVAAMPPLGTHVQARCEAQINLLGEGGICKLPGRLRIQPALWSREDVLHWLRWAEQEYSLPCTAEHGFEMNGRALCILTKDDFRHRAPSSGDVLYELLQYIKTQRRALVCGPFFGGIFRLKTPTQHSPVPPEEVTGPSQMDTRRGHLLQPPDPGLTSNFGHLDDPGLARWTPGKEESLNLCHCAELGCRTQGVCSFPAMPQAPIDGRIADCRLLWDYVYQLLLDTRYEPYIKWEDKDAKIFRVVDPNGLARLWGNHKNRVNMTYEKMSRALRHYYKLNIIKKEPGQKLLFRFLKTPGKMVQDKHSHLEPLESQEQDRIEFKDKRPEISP
Procedure, shortened: as §1

ELF5 = molecular target: T6, ELF5 (Homo sapiens, UniProt Q9UKW6-2 1-255)
T6 sequence: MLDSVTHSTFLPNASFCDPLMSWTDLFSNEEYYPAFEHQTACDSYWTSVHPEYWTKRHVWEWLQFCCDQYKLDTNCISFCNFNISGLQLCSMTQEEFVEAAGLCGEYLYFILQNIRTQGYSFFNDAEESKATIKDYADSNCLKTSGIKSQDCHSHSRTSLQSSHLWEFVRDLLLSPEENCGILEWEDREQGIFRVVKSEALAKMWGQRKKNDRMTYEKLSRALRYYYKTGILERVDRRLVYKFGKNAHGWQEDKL
Procedure, shortened: as §1

ETV3 = molecular target: T7, ETV3 (Homo sapiens, UniProt P41162-2 1-143)
T7 sequence: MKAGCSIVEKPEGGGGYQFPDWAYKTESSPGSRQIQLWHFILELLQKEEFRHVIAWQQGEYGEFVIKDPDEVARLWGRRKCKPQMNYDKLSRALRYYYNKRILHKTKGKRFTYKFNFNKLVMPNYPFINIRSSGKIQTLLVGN
Procedure, shortened: as §1

ETV6 = ETV6 (Homo sapiens, UniProt P41212 1-452)
Sequence of ETV6 (P41212 whole entry): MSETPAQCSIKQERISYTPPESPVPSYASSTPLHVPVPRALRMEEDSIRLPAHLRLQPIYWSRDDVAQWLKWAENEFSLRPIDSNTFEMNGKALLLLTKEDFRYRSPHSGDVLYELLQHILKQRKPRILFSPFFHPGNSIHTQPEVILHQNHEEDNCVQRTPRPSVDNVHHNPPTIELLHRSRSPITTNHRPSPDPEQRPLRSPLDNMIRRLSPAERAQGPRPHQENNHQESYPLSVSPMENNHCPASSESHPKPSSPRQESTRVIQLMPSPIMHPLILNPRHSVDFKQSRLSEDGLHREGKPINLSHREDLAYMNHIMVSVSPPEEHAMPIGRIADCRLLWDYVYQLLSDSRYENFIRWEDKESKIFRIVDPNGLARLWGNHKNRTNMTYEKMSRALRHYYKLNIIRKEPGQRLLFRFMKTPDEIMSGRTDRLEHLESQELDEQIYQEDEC
Procedure, shortened: as §1

Sequence: GTATCC
- binding signal (ERF): 1.77 fold enrichment (6-mer frequency, TF over GST control)
- binding signal (ETV3L): 1.81 fold enrichment (6-mer frequency, TF over GST control)
- binding signal (ETS2): 1.84 fold enrichment (6-mer frequency, TF over GST control)
- binding signal (SPDEF): 3.14 fold enrichment (6-mer frequency, TF over GST control)
- binding signal (ETV7): 1.69 fold enrichment (6-mer frequency, TF over GST control)
- binding signal (ELF5): 2.1 fold enrichment (6-mer frequency, TF over GST control)
- binding signal (ETV3): 2.03 fold enrichment (6-mer frequency, TF over GST control)
- binding signal (ETV6): 1.79 fold enrichment (6-mer frequency, TF over GST control)

Sequence: GCTTTC
- binding signal (ERF): 1.28 fold enrichment (6-mer frequency, TF over GST control)
- binding signal (ETV3L): 1.29 fold enrichment (6-mer frequency, TF over GST control)
- binding signal (ETS2): 1.24 fold enrichment (6-mer frequency, TF over GST control)
- binding signal (SPDEF): 1.18 fold enrichment (6-mer frequency, TF over GST control)
- binding signal (ETV7): 1.31 fold enrichment (6-mer frequency, TF over GST control)
- binding signal (ELF5): 1.23 fold enrichment (6-mer frequency, TF over GST control)
- binding signal (ETV3): 1.25 fold enrichment (6-mer frequency, TF over GST control)
- binding signal (ETV6): 1.23 fold enrichment (6-mer frequency, TF over GST control)

Sequence: TATTCC
- binding signal (ERF): 1.49 fold enrichment (6-mer frequency, TF over GST control)
- binding signal (ETV3L): 1.73 fold enrichment (6-mer frequency, TF over GST control)
- binding signal (ETS2): 1.58 fold enrichment (6-mer frequency, TF over GST control)
- binding signal (SPDEF): 1.83 fold enrichment (6-mer frequency, TF over GST control)
- binding signal (ETV7): 1.66 fold enrichment (6-mer frequency, TF over GST control)
- binding signal (ELF5): 1.99 fold enrichment (6-mer frequency, TF over GST control)
- binding signal (ETV3): 1.64 fold enrichment (6-mer frequency, TF over GST control)
- binding signal (ETV6): 1.67 fold enrichment (6-mer frequency, TF over GST control)

Sequence: TAGCCT
- binding signal (ERF): 1.28 fold enrichment (6-mer frequency, TF over GST control)
- binding signal (ETV3L): 1.31 fold enrichment (6-mer frequency, TF over GST control)
- binding signal (ETS2): 1.25 fold enrichment (6-mer frequency, TF over GST control)
- binding signal (SPDEF): 1.07 fold enrichment (6-mer frequency, TF over GST control)
- binding signal (ETV7): 1.2 fold enrichment (6-mer frequency, TF over GST control)
- binding signal (ELF5): 1.17 fold enrichment (6-mer frequency, TF over GST control)
- binding signal (ETV3): 1.32 fold enrichment (6-mer frequency, TF over GST control)
- binding signal (ETV6): 1.04 fold enrichment (6-mer frequency, TF over GST control)

Sequence: CTCACA
- binding signal (ERF): 1.29 fold enrichment (6-mer frequency, TF over GST control)
- binding signal (ETV3L): 1.38 fold enrichment (6-mer frequency, TF over GST control)
- binding signal (ETS2): 1.31 fold enrichment (6-mer frequency, TF over GST control)
- binding signal (SPDEF): 1.33 fold enrichment (6-mer frequency, TF over GST control)
- binding signal (ETV7): 1.24 fold enrichment (6-mer frequency, TF over GST control)
- binding signal (ELF5): 1.31 fold enrichment (6-mer frequency, TF over GST control)
- binding signal (ETV3): 1.3 fold enrichment (6-mer frequency, TF over GST control)
- binding signal (ETV6): 1.24 fold enrichment (6-mer frequency, TF over GST control)

Sequence: CTAACC
- binding signal (ERF): 1.17 fold enrichment (6-mer frequency, TF over GST control)
- binding signal (ETV3L): 1.2 fold enrichment (6-mer frequency, TF over GST control)
- binding signal (ETS2): 1.15 fold enrichment (6-mer frequency, TF over GST control)
- binding signal (SPDEF): 1.09 fold enrichment (6-mer frequency, TF over GST control)
- binding signal (ETV7): 1.04 fold enrichment (6-mer frequency, TF over GST control)
- binding signal (ELF5): 1.14 fold enrichment (6-mer frequency, TF over GST control)
- binding signal (ETV3): 1.16 fold enrichment (6-mer frequency, TF over GST control)

Sequence: AGATTT
- binding signal (ERF): 1.2 fold enrichment (6-mer frequency, TF over GST control)
- binding signal (ETV3L): 1.17 fold enrichment (6-mer frequency, TF over GST control)
- binding signal (ETS2): 1.17 fold enrichment (6-mer frequency, TF over GST control)
- binding signal (SPDEF): 1.05 fold enrichment (6-mer frequency, TF over GST control)
- binding signal (ETV7): 1.16 fold enrichment (6-mer frequency, TF over GST control)
- binding signal (ELF5): 1.22 fold enrichment (6-mer frequency, TF over GST control)
- binding signal (ETV3): 1.05 fold enrichment (6-mer frequency, TF over GST control)
- binding signal (ETV6): 1.11 fold enrichment (6-mer frequency, TF over GST control)

Sequence: CTTGCT
- binding signal (ERF): 1.36 fold enrichment (6-mer frequency, TF over GST control)
- binding signal (ETV3L): 1.37 fold enrichment (6-mer frequency, TF over GST control)
- binding signal (ETS2): 1.21 fold enrichment (6-mer frequency, TF over GST control)
- binding signal (SPDEF): 1.23 fold enrichment (6-mer frequency, TF over GST control)
- binding signal (ETV7): 1.52 fold enrichment (6-mer frequency, TF over GST control)
- binding signal (ELF5): 1.27 fold enrichment (6-mer frequency, TF over GST control)
- binding signal (ETV3): 1.33 fold enrichment (6-mer frequency, TF over GST control)
- binding signal (ETV6): 1.36 fold enrichment (6-mer frequency, TF over GST control)

Sequence: ACAAAT
- binding signal (ERF): 1.3 fold enrichment (6-mer frequency, TF over GST control)
- binding signal (ETV3L): 1.15 fold enrichment (6-mer frequency, TF over GST control)
- binding signal (ETS2): 1.16 fold enrichment (6-mer frequency, TF over GST control)
- binding signal (SPDEF): 1.1 fold enrichment (6-mer frequency, TF over GST control)
- binding signal (ETV7): 1.14 fold enrichment (6-mer frequency, TF over GST control)
- binding signal (ELF5): 1.13 fold enrichment (6-mer frequency, TF over GST control)
- binding signal (ETV3): 1.1 fold enrichment (6-mer frequency, TF over GST control)
- binding signal (ETV6): 1.17 fold enrichment (6-mer frequency, TF over GST control)
